Source: PubChem (several laboratories)
Efa HMGR inh – blocks class II HMG-CoA reductase of Enterococcus faecalis; purified E. faecalis HMGR, NADPH absorbance 340 nm kinetic; 190,000 compounds, 0.41% hits; inhibition, % at 10 µM; AID 1066;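 active = inhibition above a set limit, the median over all tested compounds plus 3 SD, cut at about 9.5% in these data; inconclusive = no clear call, values can overlap the other calls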;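 also: enzyme runs in reverse so mevalonate oxidation gives rising NADPH absorbance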
dFosB act-1 – activators of mouse delta FosB homodimer; P13346; purified delta FosB, TAMRA-CDK5 oligo fluorescence polarization; percent of positive-control signal above neutral wells; activation, % at 25 µM; 340,000 compounds, 0.99% hits;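 active = mean activation above about 17%, with every replicate also reaching it, limit read from the data, passing the limit was not always enough; inconclusive = only one of the two conditions met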
Target sequence (P13346 whole entry, looked up): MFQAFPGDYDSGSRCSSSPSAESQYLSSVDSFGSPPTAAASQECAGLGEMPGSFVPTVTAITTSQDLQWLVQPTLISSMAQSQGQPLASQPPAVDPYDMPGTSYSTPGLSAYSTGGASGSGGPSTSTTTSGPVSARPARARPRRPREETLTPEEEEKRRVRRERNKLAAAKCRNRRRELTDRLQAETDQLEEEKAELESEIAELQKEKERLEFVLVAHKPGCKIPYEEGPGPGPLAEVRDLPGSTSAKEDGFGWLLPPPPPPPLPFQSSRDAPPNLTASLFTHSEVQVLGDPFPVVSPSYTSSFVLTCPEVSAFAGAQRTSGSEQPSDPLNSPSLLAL
14-3-3 Bad inh – disrupts binding of bovine 14-3-3 zeta to phospho-Bad peptide; P63103; 220,000 compounds, 0.71% hits; TR-FRET 14-3-3zeta/Dy647-pBad peptide displacement, 1 h; inhibition, % at 21.7 µM;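 active = inhibition above about 70%, limit read from the data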
Target sequence (P63103 whole entry, looked up): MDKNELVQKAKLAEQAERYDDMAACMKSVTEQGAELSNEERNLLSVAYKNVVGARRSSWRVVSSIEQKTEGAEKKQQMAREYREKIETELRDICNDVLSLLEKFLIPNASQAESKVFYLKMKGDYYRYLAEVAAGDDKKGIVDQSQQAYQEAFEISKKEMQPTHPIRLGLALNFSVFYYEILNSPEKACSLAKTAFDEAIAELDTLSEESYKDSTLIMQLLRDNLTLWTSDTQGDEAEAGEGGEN
p47phox inh – inhibitors of human p47phox binding. P14598. p47phox/p22phox peptide binding, fluorescence polarization, 2 h. inhibition, % at 24.7 µM. 220,000 compounds, 0.53% hits;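 active = inhibition above about 30%, limit read from the data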
dFosB act-2 – enhances mouse delta FosB homodimer binding to DNA; shares compounds with dFosB act-1; purified delta FosB, TAMRA-CDK5 oligo fluorescence polarization; normalised: neutral wells 0, positive control 100; activation, % at 24.9 µM; 2,400 tested, under 10 active;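 active = highest replicate activation at or above 34% and every replicate reaching that threshold; inconclusive = meets only one of the two criteria; inactive = meets neither criterion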;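 also: higher polarization means more probe DNA bound by delta FosB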
A number is an active result; - = inactive; ? = inconclusive; . = no result shown. A selection: hits, their analogues and other compounds. The true share with any hit is near 1.9%.

SMILES	Efa HMGR inh	dFosB act-1	14-3-3 Bad inh	p47phox inh	dFosB act-2
O=C(COC(=O)c1ccc2ncsc2c1)NC(=O)c1ccccc1	-	-	-	-	.
Cc1cccc(CC2S/C(=N/N=C/c3ccco3)NC2=O)c1 (stereo not drawn)	-	25	-	-	-
COc1ccc(CN2CCCC(C(=O)c3cccc(OC(C)C)c3)C2)cc1Cn1cccn1 (stereo not drawn)	-	-	-	-	.
CCN(CC)S(=O)(=O)c1ccc(-c2nnc(SCC(=O)Nc3ccc4c(c3)OCO4)o2)cc1	-	31.0	-	-	-
C#CCn1c(=NC(=O)c2ccco2)sc2cccc(Cl)c21	.	26.2	-	-	-
Nc1ccc(C(=O)Nc2ccc3nc(-c4cccnc4)[nH]c3c2)cc1	-	-	-	-	.
CN1CCc2cccc3c2[C@H]1Cc1ccc(O)c(O)c1-3	-	-	-	-	.
N#CCCn1cc(/C=N/O)c(-c2ccccc2)n1	-	-	-	-	.
C/C(=N\NC(=S)Nc1ccc(F)cc1)c1ccc2c(c1)OCCO2	-	-	-	-	.
O=C(OCn1cncn1)c1ccc(Cl)cc1Cl	-	-	-	-	.
CN(C(=O)Cc1c(C(=O)O)n(C)c2ccccc12)c1ccc(F)cc1	-	-	-	-	.
COc1ccc(Nc2nc(NN)nc(Nc3ccc(OC)cc3)n2)cc1	.	24.9	.	.	-
C/C(=N\NC(=S)NC1CCCCC1)c1ccc(C#N)cc1	-	36	-	-	-
O=C(COC(=O)c1ccc2c(c1)C(=O)N(c1cccc3ncccc13)C2=O)c1ccc(Cl)cc1	-	65	75	56	-
CCN1C(=O)N(c2ccc(Cl)cc2)C(C)=CC1(C)C	-	-	-	-	.
O=C1Nc2cc(C(=O)NCCCN3CCCC3)ccc2S/C1=C/c1ccccc1F	.	-	.	.	.
Cc1cc(C)cc(NC(=O)Cn2nnc(C(=O)NCc3cccs3)c2N)c1	.	58	.	.	-
O=C(COC(=O)c1ccccc1O)Nc1cccc2ccccc12	.	39.5	.	.	-
Cc1cc(C)c2nc(NCCCNC(=S)NCCCN(C)C)c(C#N)cc2c1	-	32	-	-	?
COc1ccc(C(=O)O)cc1S(=O)(=O)Nc1ccccc1Cc1ccccc1	.	-	.	.	.
CCOc1ccc(NC(=S)NC(=O)/C=C/c2ccc(OC)c(OC)c2)c([N+](=O)[O-])c1	-	25	-	-	-
COc1ccc(CC(=O)Nc2ccc(-c3noc(-c4cc(OC)c(OC)c(OC)c4)n3)cc2)cc1	-	21	-	-	-
O=C(CN1C(=O)/C(=C/c2ccccc2)SC1=S)NC1C=CS(=O)(=O)C1 (stereo not drawn)	.	-	.	.	.
O=C1N/C(=N/N=C/c2ccco2)SC1Cc1ccccc1 (stereo not drawn)	-	21	-	-	-
CCOC(=O)C1=C(C)Nc2nc3ccccc3n2C1c1ccc(O)cc1 (stereo not drawn)	.	-	-	-	.
SMILES	Efa HMGR inh	dFosB act-1	14-3-3 Bad inh	p47phox inh	dFosB act-2
CS(=O)(=O)N(Cc1ccc(Cl)cc1)c1ccc(C(=O)NCc2ccccn2)cc1	.	-	-	-	.
O=C(c1cccnc1)N1CCN(Cc2ccc3ccccc3c2)CC1	.	-	.	.	.
O=C(Nc1ccc(CN2CCOCC2)cc1)c1ccc(-c2cccc([N+](=O)[O-])c2)o1	.	17.3	.	.	-
COC(=O)c1ccc(NC(=O)c2sc3nc(-c4ccccc4)cn3c2C)cc1	-	25.6	-	-	-
C/C(CC(=O)N(C(C)C)C(C)C)=N\NC(=O)COc1ccc(Br)cc1Br	-	-	-	-	.
COc1ccccc1OCCNc1nc2c(c(=O)n(C)c(=O)n2C)n1C	-	-	-	-	.
O=C(COC(=O)c1ccc(O)cc1O)NCCN1C(=O)CSC1=O	.	-	-	-	.
CCNc1nc(Oc2ccc(F)cc2)cc(C(F)(F)F)n1	-	-	-	-	.
O=c1c(CN2CCN(c3ccccn3)CC2)coc2ccccc12	-	-	-	-	.
CN(CC(=O)Nc1ccc(Cl)cc1)C(=O)CCc1nc2sc3c(c2c(=O)[nH]1)CCCC3	.	29	.	.	-
Cc1ccccc1C(=O)NNC(=O)CSc1nc(-c2ccccc2)cc(=O)[nH]1	-	40.3	-	-	-
CCN(CC)S(=O)(=O)c1ccc(N/N=C(\C)c2cccnc2)nc1	.	-	.	.	.
COc1cc(C)c(CNc2cc(C)cc(C)c2)cc1C	-	-	-	-	.
CC(=O)Nc1ccc(NC(=O)COc2ccc(-c3ccc(C#N)cc3)cc2)cc1	.	33.6	.	.	-
COc1ccc(S(=O)(=O)Nc2cccc(-c3ccc4nncn4n3)c2)cc1	.	21	.	.	-
Cc1c(Cl)cccc1NC(=O)Cc1ccc([N+](=O)[O-])cc1	-	-	-	-	.
O=C(COC(=O)c1cc(Br)ccc1O)NNC(=O)c1ccc([N+](=O)[O-])cc1	.	-	.	.	.
COC(=O)Cn1c(=NC(=O)CSCC(=O)NC2CCCCC2)sc2cc(OC)ccc21	-	29	-	-	-
O=C(N/N=C\c1cccnc1)c1cc(-c2ccc(Cl)s2)[nH]n1	-	33	-	-	-
c1ccc(CC2CCN(C3=Nc4cccc5cccc3c45)CC2)cc1	-	23	-	-	-
